{"source": "PubChem BioAssay (NCATS)", "note": "Values joined by “and” are separate entries in the source; they are usually repeats but may differ in a detail not shown here. Equal values may be shown once. Inconclusive results are not listed. Values without a mark were called inactive. Active and inactive are the calls of the source. The call rests on the fitted dose curve; in most records, active means well fitted inhibition curve with a large enough effect; inconclusive means small, poorly fitted or top-dose-only effect; inactive means flat fitted curve, though single readings scatter.", "data": [{"tested_on": "CRL-7250", "assay": "Cytotoxic Profiling of Annotated Libraries Using Quantitative High-Throughput Screening (AID 1296008); further: nearly all actives have a fitted effect of over 60% in size; further: potency means the concentration at half of the fitted maximal effect; on max response: on the % scale 0 is the no-effect control and ±100 the full control effect", "conditions": "Five cell lines viability, CellTiter-Glo ATP luminescence, 48-72 h; max response: active compounds read low", "in_short": "(§1)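 Cells exposed to compounds for 48 or 72 hr at 37 degrees Celsius. Viability read as ATP-coupled luminescence with CellTiter-Glo after 10 min at room temperature.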", "values": [{"molecule": "O=C(OC1C[C@H]2CC[C@@H](C1)[N+]21CCCC1)C(O)(c1ccccc1)c1ccccc1", "note": "(some centres undefined)", "max response": "4.02%"}, {"molecule": "Oc1ccc2ccccc2c1SSc1c(O)ccc2ccccc12", "max response": "-5.27%"}, {"molecule": "Oc1ccc(-c2nc(-c3ccc(F)cc3)c(-c3ccncc3)[nH]2)cc1", "max response": "-11.9%"}, {"molecule": "Nc1ccn([C@@H]2O[C@H](CO)[C@@H](O)C2O)c(=O)n1", "note": "(some centres undefined)", "outcome": "inactive"}, {"molecule": "CC1(C)C(=O)N(CCN2CCC(C(=O)c3ccc(F)cc3)CC2)c2ccccc21", "max response": "0.499%"}, {"molecule": "C[C@]12CCC(=O)C=C1CC[C@@H]1[C@H]2[C@@H](O)C[C@@]2(C)[C@H]1CC[C@]2(O)C(=O)CO", "max response": "-1.54%"}, {"molecule": "O=C(c1ccccc1)c1ccc2n1CCC2C(=O)O", "note": "(centres undefined)", "max response": "-6.97% and 1.24%"}, {"molecule": "CCOC(=O)C(C)Oc1cccc2c(=O)n(CC(=O)Nc3ccc4c(c3)OCCO4)ccc12", "note": "(centres undefined)", "max response": "3.46%"}, {"molecule": "O=C(CS(=O)Cc1ccco1)NCC=CCOc1cc(CN2CCCCC2)ccn1", "note": "(centres undefined)", "outcome": "inactive"}, {"molecule": "COC(=O)C1=C(C)NC(C)=C(C(=O)OC(C)C)C1c1cccc2nonc12", "note": "(centres undefined)", "max response": "-24.3%"}, {"molecule": "CC[C@]1(O)C[C@H]2CN(CCc3c([nH]c4ccccc34)[C@@](C(=O)OC)(c3cc4c(cc3OC)N(C=O)[C@H]3[C@@](O)(C(=O)OC)[C@H](OC(C)=O)[C@]5(CC)C=CCN6CC[C@]43[C@@H]65)C2)C1", "Potency": "29.6 nM (active) and 211 nM (active)"}, {"molecule": "Clc1ccc2c(N3CCN(CCCN4CCN(c5ccnc6cc(Cl)ccc56)CC4)CC3)ccnc2c1", "max response": "-5.75%"}, {"molecule": "CN(C)c1ccc2nc3ccc(=[N+](C)C)cc-3sc2c1", "Potency": "11.8 µM (active) and 23.7 µM (active)"}, {"molecule": "CC(C)(S)[C@@H](N)C(=O)O", "max response": "1.05%"}, {"molecule": "COc1cc2c(N3CCN(C(=O)Nc4ccc(OC(C)C)cc4)CC3)ncnc2cc1OCCCN1CCCCC1", "max response": "-25.9% and -20.4%"}, {"molecule": "O=c1oc2cc(O)ccc2s1", "max response": "4.4%"}, {"molecule": "NS(=O)(=O)c1cc(C(=O)O)c(NCc2ccco2)cc1Cl", "max response": "-5.7% and -6.17%"}, {"molecule": "CC(C)C[C@H](NC(=O)[C@H](Cc1ccccc1)NC(=O)c1cnccn1)B(O)O", "Potency": "59.6 nM (active) and 51.7 nM (active)"}, {"molecule": "C[C@@H](c1ncncc1F)[C@](O)(Cn1cncn1)c1ccc(F)cc1F", "max response": "-18.6%"}, {"molecule": "O=C(O)c1cn(-c2ccc(F)cc2)c2cc(N3CCNCC3)c(F)cc2c1=O", "max response": "3.53% and 1.39%"}, {"molecule": "COc1cc(Nc2c(C#N)cnc3cc(OCCCN4CCN(C)CC4)c(OC)cc23)c(Cl)cc1Cl", "Potency": "3.72 µM (active) and 6.51 µM (active)"}, {"molecule": "CC(C)[N+]1(C)[C@@H]2CC[C@H]1CC(OC(=O)C(CO)c1ccccc1)C2", "note": "(some centres undefined)", "max response": "2.83%"}, {"molecule": "Cc1ccc(S(=O)(=O)NC(=O)NN2CC3CCCC3C2)cc1", "note": "(centres undefined)", "outcome": "inactive"}, {"molecule": "O=C(CCc1ccc(O)cc1)c1c(O)cc(O)cc1O", "outcome": "inactive"}, {"molecule": "Cc1cccc(-c2[nH]ncc2-c2ccc3ncccc3n2)n1", "max response": "-2.02%"}, {"molecule": "CCCOc1ccc2nc(NC(=O)OC)[nH]c2c1", "Potency": "668 nM (active) and 132 nM (active)"}, {"molecule": "O=c1c(O)c(-c2ccc(O)cc2O)oc2cc(O)cc(O)c12", "max response": "-3.27%"}, {"molecule": "S=c1nc[nH]c2nc[nH]c12", "max response": "-19.8%"}, {"molecule": "O=C1NC(=O)C(c2ccccc2[N+](=O)[O-])=C1Nc1ccc(O)c(Cl)c1", "max response": "-2.05%"}, {"molecule": "N=C(N=C(N)N)N1CCOCC1", "max response": "-16.7% and 0.819%"}, {"molecule": "O=c1c(O)c(-c2cc(O)c(O)c(O)c2)oc2cc(O)cc(O)c12", "max response": "3.08%"}, {"molecule": "O=P(O)(O)C(O)(Cn1ccnc1)P(=O)(O)O", "outcome": "inactive"}, {"molecule": "COc1cc(OC)c(C(=O)CCCN2CCCC2)c(OC)c1", "outcome": "inactive"}, {"molecule": "CC(C)c1ccc2c(c1)c(SC(C)(C)C)c(CC(C)(C)C(=O)O)n2Cc1ccc(Cl)cc1", "max response": "-29.4%"}, {"molecule": "Cc1cc(C2CCCCC2)n(O)c(=O)c1", "Potency": "3.35 µM (active) and 2.96 µM (active)"}, {"molecule": "Cc1nc2n(c(=O)c1CCN1CCC(c3noc4cc(F)ccc34)CC1)CCCC2", "max response": "0.174%"}, {"molecule": "CN(C)CCCC1(c2ccc(F)cc2)OCc2cc(C#N)ccc21", "note": "(centres undefined)", "max response": "-4.07%"}]}, {"tested_on": "HEK293", "assay": "Cytotoxic Profiling of Annotated Libraries Using Quantitative High-Throughput Screening (AID 1296008)", "conditions": "Five cell lines viability, CellTiter-Glo ATP luminescence, 48-72 h; max response: active compounds read low", "in_short": "as §1", "values": [{"molecule": "O=C(OC1C[C@H]2CC[C@@H](C1)[N+]21CCCC1)C(O)(c1ccccc1)c1ccccc1", "note": "(some centres undefined)", "max response": "3.35%"}, {"molecule": "Oc1ccc2ccccc2c1SSc1c(O)ccc2ccccc12", "max response": "-1.68%"}, {"molecule": "Oc1ccc(-c2nc(-c3ccc(F)cc3)c(-c3ccncc3)[nH]2)cc1", "Potency": "11.8 µM (active)"}, {"molecule": "Nc1ccn([C@@H]2O[C@H](CO)[C@@H](O)C2O)c(=O)n1", "note": "(some centres undefined)", "outcome": "inactive"}, {"molecule": "CC1(C)C(=O)N(CCN2CCC(C(=O)c3ccc(F)cc3)CC2)c2ccccc21", "outcome": "inactive"}, {"molecule": "C[C@]12CCC(=O)C=C1CC[C@@H]1[C@H]2[C@@H](O)C[C@@]2(C)[C@H]1CC[C@]2(O)C(=O)CO", "outcome": "inactive"}, {"molecule": "O=C(c1ccccc1)c1ccc2n1CCC2C(=O)O", "note": "(centres undefined)", "max response": "1.29% and -15.1%"}, {"molecule": "CCOC(=O)C(C)Oc1cccc2c(=O)n(CC(=O)Nc3ccc4c(c3)OCCO4)ccc12", "note": "(centres undefined)", "max response": "-23.2%"}, {"molecule": "O=C(CS(=O)Cc1ccco1)NCC=CCOc1cc(CN2CCCCC2)ccn1", "note": "(centres undefined)", "max response": "-11.3%"}, {"molecule": "COC(=O)C1=C(C)NC(C)=C(C(=O)OC(C)C)C1c1cccc2nonc12", "note": "(centres undefined)", "max response": "-10.7%"}, {"molecule": "CC[C@]1(O)C[C@H]2CN(CCc3c([nH]c4ccccc34)[C@@](C(=O)OC)(c3cc4c(cc3OC)N(C=O)[C@H]3[C@@](O)(C(=O)OC)[C@H](OC(C)=O)[C@]5(CC)C=CCN6CC[C@]43[C@@H]65)C2)C1", "Potency": "14.8 nM (active) and 150 nM (active)"}, {"molecule": "Clc1ccc2c(N3CCN(CCCN4CCN(c5ccnc6cc(Cl)ccc56)CC4)CC3)ccnc2c1", "outcome": "inactive"}, {"molecule": "CN(C)c1ccc2nc3ccc(=[N+](C)C)cc-3sc2c1", "Potency": "1.66 µM (active) and 1.33 µM (active)"}, {"molecule": "CC(C)(S)[C@@H](N)C(=O)O", "max response": "2.4%"}, {"molecule": "COc1cc2c(N3CCN(C(=O)Nc4ccc(OC(C)C)cc4)CC3)ncnc2cc1OCCCN1CCCCC1", "Potency": "18.7 µM (active)"}, {"molecule": "O=c1oc2cc(O)ccc2s1", "max response": "-4.04%"}, {"molecule": "NS(=O)(=O)c1cc(C(=O)O)c(NCc2ccco2)cc1Cl", "max response": "1.46% and -13.3%"}, {"molecule": "CC(C)C[C@H](NC(=O)[C@H](Cc1ccccc1)NC(=O)c1cnccn1)B(O)O", "Potency": "47.3 nM (active) and 41.1 nM (active)"}, {"molecule": "C[C@@H](c1ncncc1F)[C@](O)(Cn1cncn1)c1ccc(F)cc1F", "max response": "-20.1%"}, {"molecule": "O=C(O)c1cn(-c2ccc(F)cc2)c2cc(N3CCNCC3)c(F)cc2c1=O", "max response": "-4.73%"}, {"molecule": "COc1cc(Nc2c(C#N)cnc3cc(OCCCN4CCN(C)CC4)c(OC)cc23)c(Cl)cc1Cl", "Potency": "2.37 µM (active) and 4.18 µM (active) and 11.6 µM (active)"}, {"molecule": "CC(C)[N+]1(C)[C@@H]2CC[C@H]1CC(OC(=O)C(CO)c1ccccc1)C2", "note": "(some centres undefined)", "max response": "-4.08%"}, {"molecule": "Cc1ccc(S(=O)(=O)NC(=O)NN2CC3CCCC3C2)cc1", "note": "(centres undefined)", "max response": "2.56%"}, {"molecule": "O=C(CCc1ccc(O)cc1)c1c(O)cc(O)cc1O", "max response": "0.264%"}, {"molecule": "Cc1cccc(-c2[nH]ncc2-c2ccc3ncccc3n2)n1", "max response": "-26.8%"}, {"molecule": "CCCOc1ccc2nc(NC(=O)OC)[nH]c2c1", "Potency": "0.15 µM (active)"}, {"molecule": "O=c1c(O)c(-c2ccc(O)cc2O)oc2cc(O)cc(O)c12", "max response": "4.53%"}, {"molecule": "S=c1nc[nH]c2nc[nH]c12", "Potency": "6.68 µM (active) and 13.2 µM (active)"}, {"molecule": "O=C1NC(=O)C(c2ccccc2[N+](=O)[O-])=C1Nc1ccc(O)c(Cl)c1", "outcome": "inactive"}, {"molecule": "N=C(N=C(N)N)N1CCOCC1", "max response": "-13.7% and 0.579%"}, {"molecule": "O=c1c(O)c(-c2cc(O)c(O)c(O)c2)oc2cc(O)cc(O)c12", "max response": "-2.69%"}, {"molecule": "O=P(O)(O)C(O)(Cn1ccnc1)P(=O)(O)O", "max response": "-11%"}, {"molecule": "COc1cc(OC)c(C(=O)CCCN2CCCC2)c(OC)c1", "max response": "-1.67% and -16.3%"}, {"molecule": "CC(C)c1ccc2c(c1)c(SC(C)(C)C)c(CC(C)(C)C(=O)O)n2Cc1ccc(Cl)cc1", "max response": "-2.03%"}, {"molecule": "Cc1cc(C2CCCCC2)n(O)c(=O)c1", "Potency": "5.9 µM (active)"}, {"molecule": "Cc1nc2n(c(=O)c1CCN1CCC(c3noc4cc(F)ccc34)CC1)CCCC2", "max response": "-10.6%"}, {"molecule": "CN(C)CCCC1(c2ccc(F)cc2)OCc2cc(C#N)ccc21", "note": "(centres undefined)", "max response": "-24.9%"}]}]}
